Experiment [1] in a line: qHTS drug screen for cell cycle checkpoint inhibitors in PARPi-resistant BRCA-mutant ovarian cancer cell lines. (AID 1963452; calls by dose curve). The settings on record: PEO1/OlaR viability, CellTiter-Glo luminescence, 96 h, stronger effect = lower value. Put shortly:
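PEO1, PEO4 and PEO1/OlaR ovarian cancer cells, 600 per well, exposed 96 h at 37C to a dilution series. Viability read by CellTiter-Glo luminescence, normalized to DMSO and empty wells; activity summarized as Z-AUC.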
Background: qHTS replaces the single test concentration by a dilution series.

A short description of experiment [2]: qHTS for identification of novel therapeutic agents for treatment of microphthalmiaassociated transcription factor (MiT) renal cell carcinoma (RCC) (AID 1963991; calls by dose curve; also: potency is read from the fitted curve at half-maximal effect). The settings on record: CellTiter-Glo, 48 h; for z-score: stronger effect = lower value. Put shortly: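 Three TFE3-fusion RCC cell lines (UOK109, UOK124, UOK145), 500 cells/well, were exposed to the 1912-compound MIPE 4.0 library for 48 hours at 37 C. Viability was read by CellTiter-Glo luminescence, normalised to DMSO (100%) and empty wells (0%), with 11-concentration curve fits.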

A short description of experiment [3]: qHTS profiling for inhibitors of Plasmodium falciparum proliferation (AID 504749). Also: potency is read from the fitted curve at half-maximal effect.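 As to activity, negative = inhibition: 0% = DMSO vehicle and full inhibition = artemisinin control.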 As to all read-outs here: nearly all actives have a fitted effect of over 60% in size. As to conditions: P. falciparum in erythrocytes, SYBR Green DNA, 72 h; for activity, negative = inhibition: at 12.8 µM (top of the series). A digest of the protocol:
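Quantitative HTS: compounds pinned into medium, infected erythrocytes added (0.3% parasitemia, 2.5% hematocrit), 72 h culture at 37 C under 5% CO2. Saponin/Triton lysis with SYBR Green I, overnight RT, then fluorescence read.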

Setting [4] is: measured here: PEO1 parental Z-AUC.
[5] abbreviates: TFE3-RCC UOK109 viability, measured here: UOK109 Z-AUC.
The mark [6] stands for this setting: TFE3-RCC viability, measured here: UOK124 Z-AUC.
[7] abbreviates: TFE3-RCC viability, measured here: UOK145 Z-AUC.

Records with an inconclusive call do not appear. The source made the active and inactive calls. Unless noted, calls follow the shape of the dose curve; as a rule, active = well fitted inhibition curve with a large enough effect; inconclusive = small, poorly fitted or top-dose-only effect; inactive = flat fitted curve, though single readings scatter.

Take `COc1ccc(CCC(=O)Nc2nc3ccc(Cl)cc3s2)cc1OC`: the Z-AUC in experiment [1] was -1.42 (inactive); in experiment [1] (setting [4]) it was -0.917; in experiment [1] (measured here: PEO4 Z-AUC), -0.954.

On to `CCOC(=O)[C@@H](N)CCC(=O)N[C@@H](CSCc1ccccc1)C(=O)N[C@@H](C(=O)OCC)c1ccccc1`, for which the Z-AUC in experiment [1] is 1.2 (inactive); in experiment [1] (setting [4]), 1.04; in experiment [1] (measured here: PEO4 Z-AUC) it was 1.07. Further, the z-score in experiment [2] (setting [5]) is -0.0164; in experiment [2] (setting [6]), 0.492; in experiment [2] (setting [7]), 0.0682.

Regarding `C#CCN(C)CC1=Cc2ccccc2Oc2ccccc21`, the figures for the Z-AUC in experiment [1], in experiment [1] (setting [4]) and in experiment [1] (measured here: PEO4 Z-AUC) were -0.343 (inactive), -0.493 and -0.09, respectively. Further, the z-score in experiment [2] (setting [5]) was -0.41; in experiment [2] (setting [6]), 0.413; in experiment [2] (setting [7]), -1.17.

Take `C=C1c2cccc(O)c2C(O)=C2C(=O)[C@@]3(O)C(O)=C(C(N)=O)C(=O)[C@@H](N(C)C)[C@@H]3[C@@H](O)[C@H]12`: the activity, negative = inhibition in experiment [3] (parasite line A) was -22.9% (inactive); in experiment [3] (parasite line B) it was -19.4% (inactive).

On to `NS(=O)(=O)c1cc(Cl)c(Cl)c(S(N)(=O)=O)c1`, for which the activity, negative = inhibition is 1.59% (inactive) in experiment [3] (parasite line A) and 6.65% (inactive) in experiment [3] (parasite line B).

Consider `Clc1ccc(COC(Cn2ccnc2)c2ccc(Cl)cc2Cl)c(Cl)c1` (stereo not drawn), for which the Potency in experiment [3] (parasite line B) was 2.82 µM (active).

In the case of `FC(F)(F)c1ccc(C=Cc2nc(COc3ccc(CCCCn4ccnn4)cc3)co2)cc1`, the Potency in experiment [2] (TFE3-RCC UOK109 viability, active = Z-AUC below -0.8 in all three lines) was 0.00296 µM (active).

As to `COc1c(C)c2c(c(O)c1CC=C(C)CCC(=O)OCCN1CCOCC1)C(=O)OC2`, the Potency in experiment [3] (parasite line A) was 7.94 µM (active); in experiment [3] (parasite line B), 10 µM (active).

The values above are taken from PubChem BioAssay (NCATS).
